Values joined by “and” are separate entries in the source; they are usually repeats but may differ in a detail not shown here. Equal values may be shown once. Entries with a potency or affinity are not part of this list.
Legend:
Klebsiella pneumoniae = details: Concentration 32 ug.mL-1, ASSAY_TEST Inhibition of Bacterial Growth, detection method Absorption (OD600), MEDIA CAMHB, plate type 384well, NBS, CORNING #3640, time 18 hr
Candida albicans = details: 32 ug/mL
Cryptococcus neoformans = details: Concentration 32 ug.mL-1, ASSAY_TEST Inhibition of Fungal Growth, detection method Resazurin, Absorption (OD600-OD570), plate type 384well, NBS, CORNING #3640

Row | SMILES | Inhibition (Klebsiella pneumoniae) [%] | Inhibition (Candida albicans) | Inhibition (Cryptococcus neoformans) [%] | Inhibition (Klebsiella pneumoniae; 32 ug/mL) | Inhibition (Cryptococcus neoformans; 32 ug/mL)
1 | COc1ccc(C2C(C#N)=C(N)Oc3ccc4ccccc4c32)cc1 (configuration not stated) | 8.69 | 1.62% | -30.57 | – | –
2 | O=C(N/N=C/c1cccc(Cl)c1)c1cc2ccccc2[nH]1 | -14.42 | -0.35% | -2.87 | – | –
3 | C#CCNc1ncc(C#N)c(N)n1 | 3.55 | 2.29% | -34.7 | – | –
4 | CC1=C(C(=O)N2[C@@H]3C[C@H]4CCC3(CS2(=O)=O)C4(C)C)C(c2ccccc2)C(C#N)=C(N)O1 (some centres not stated) | 14.51 | 3.41% | -6.44 | – | –
5 | NNC(=O)Cc1c[nH]c2ccccc12 | 17.86 | 3.51% | -6.14 | – | –
6 | CNCc1cc2cc(OCc3ccccc3)ccc2n1C.Cl | 14.91 | -0.02% | 0.75 | – | –
7 | COc1ccc(C2C(C#N)=C(Cl)Oc3c2ccc2ccccc32)cc1OC (configuration not stated) | -4.48 | 18.1% | -55.36 | – | –
8 | O=C(Cc1c[nH]c2ccccc12)NNCc1ccccc1 | 1.88 | 0.22% | -1.3 | – | –
9 | COC(=O)C1(NC(=O)c2ccccc2)CC1c1ccccc1 (configuration not stated) | 3.5 | 0.07% | -1.1 | – | –
10 | N#Cc1cc(C#N)c(N2CCCC2)nc1N | 16.35 | 1.23% | -54.35 | – | –
11 | CC1=NC(=Cc2ccccc2)C(=O)S1 | 11 | 0.37% | -6.24 | – | –
12 | N#Cc1c(N)nc(N2CCC(Cc3ccccc3)CC2)c(C#N)c1-c1ccccc1 | 7.85 | 1.84% | -30 | – | –
13 | O=C(COc1ccc2ccccc2c1)N/N=C/c1c[nH]c2ccccc12 | 8.99 | 0.9% | -4.09 | – | –
14 | C#CCN(C)c1nc(NCC2CCN(Cc3ccccc3)CC2)c(C#N)c(-c2ccccc2)c1C#N.Cl | 9.81 | -0.67% | 16.69 | – | –
15 | COc1ccc(-c2cc(-c3cc4ccc(F)cc4nc3Cl)cc(=O)[nH]2)cc1 | -16.09 | 1.94% | -21.89 | – | –
16 | O[C@H]1CC[C@H](NCc2ccccc2)CC1 | 16.79 | -0.77% | -37.74 | – | –
17 | O=C(N/N=C/Cc1ccccc1)c1cc2ccccc2[nH]1 | 10.16 | -1.49% | -3.25 | – | –

Row | SMILES | Inhibition (Klebsiella pneumoniae) [%] | Inhibition (Candida albicans) | Inhibition (Cryptococcus neoformans) [%] | Inhibition (Klebsiella pneumoniae; 32 ug/mL) | Inhibition (Cryptococcus neoformans; 32 ug/mL)
18 | COc1ccc2cc(C3C4=C(CC(C)(C)CC4=O)Oc4nc5c(c(N)c43)CCCCC5)c(Cl)nc2c1 (configuration not stated) | 4.86 | 23% | -4.18 | – | –
19 | O=C1NC(=S)N/C1=C\c1ccccc1 | 18.56 | 0.81% | -1.21 | – | –
20 | COC(=O)C(=Cc1ccccc1)NC(=O)c1ccccc1 | 12.18 | 0.5% | -5.65 | – | –
21 | N#Cc1cc(C#N)c(NC2CCN(Cc3ccccc3)CC2)nc1N | – | 1.61% and 2.76% | – | 9.31% and 4.29% | -42.03% and -48.76%
22 | COc1cccc(C2C(C#N)=C(N)Oc3[nH]nc(C)c32)c1 (configuration not stated) | 26.54 | 0.08% | -0.28 | – | –
23 | CC(=O)Oc1ccc(C=C2N=C(c3ccccc3)OC2=O)c(OC(C)=O)c1 | 2.13 | 3.75% | -6.54 | – | –
24 | ClCCC1CCN(Cc2ccccc2)CC1 | 14.5 | 6.52% | -7.64 | – | –
25 | O=C(N[C@H]1CC[C@@H](Br)[C@@H](Br)C1)C(F)(F)F | 11.37 | 9.4% | -47.65 | – | –
26 | Cc1nc(NCc2ccccc2)c2cnn(-c3ccccc3)c2n1 | 15.01 | -0.57% | -3.46 | – | –
27 | C#CCN(C)c1nc(Sc2ccccc2)c(C#N)c(-c2ccccc2)c1C#N | 17.28 | 1.53% | -1.7 | – | –
28 | COc1ccc(C2c3c(ccc4ccccc34)OC(=N)C2(Br)C#N)cc1 (configuration not stated) | 10.22 | 17.9% | -84.01 | – | –
29 | CC1=C(CO)C(c2ccc(C#N)cc2)C(C#N)=C(N)O1 (configuration not stated) | 10.02 | 5.46% | -8.41 | – | –
30 | CC(=O)Nc1nc(Cl)c(C#N)c(-c2ccccc2)c1C#N | 7.97 | 1.84% | -41.58 | – | –
31 | COc1ccc(C2c3ccc4ccccc4c3OC(=NBr)C2(Br)C#N)cc1 (configuration not stated) | 6.43 | 2.22% | -24.77 | – | –
32 | CCOC(=O)c1cn(C)c2ccccc12 | 12.15 | 7.9% | -4.62 | – | –
33 | CC(C)NNC(=O)Cc1c[nH]c2ccccc12 | 18.29 | -0.05% | -1.92 | – | –
34 | C/C=C(/C#N)C(=O)OC | 5.34 | -0.41% | -2.55 | – | –
